Test results from the supplement of paper PMC10849652.
Targets with a hit are over-represented here; the source holds about 8,800 in all. About 0.5% of all pairs of compound and target were hits.

Key:
Experiment in all cases: log2 fold change, soluble protein after heating vs DMSO (PISA); higher = thermal stabilisation; K562 lysate, 10 uM; active = over 0.2 and 3.5 SD of the protein, either way, in both replicates (recomputed)
[1] = compound: C#Cc1cccc(Nc2ncnc3cc(OCCOC)c(OCCOC)cc23)c1 [erlotinib]
Outline: (§1)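 Thermal stability, expressed as log-two fold change relative to solvent controls, is given from duplicates. Crude K562 extract in PBS pH 7.4 with 1 mM MgCl2, at 1 mg/mL protein, was treated with 10 μM compound for 30 min and heated in aliquots for 3 min across 48°C-58°C. After pooling, adjustment to 0.5% NP-40 at 4°C and centrifugation at 21,000xg for 90 min, supernatant protein was measured by TMTpro 16plex LC-MS/MS with channel sums equalised.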

[2] = compound: C/C(=N\NC(=O)C1=CC(=CC=C1)S(=O)(=O)N2CCOCC2)/C3=C(C=CC(=C3)Cl)O
Outline: as §1

[3] = compound: C1=CC(=CC=C1C2=NC3=C(N2)C=C(C=C3)C(=O)N)OC4=CC=C(C=C4)Cl
Outline: as §1

[4] = compound: C1=CC2=C(C=CC(=C2)/C=C\3/C(=O)NC(=NCC4=CC=CS4)S3)N=C1
Outline: as §1

[5] = compound: C1=CC2=NC=CN=C2C=C1/C=C/3\C(=O)NC(=O)S3
Outline: as §1

[6] = compound: C1=CC=C(C=C1)C2=NC(=C(N2)C3=CC=NC=C3)C4=CC(=C(C=C4)Cl)O
Outline: as §1

[7] = compound: C1=CC=C2C(=C1)C3=NNC4=CC=CC(=C43)C2=O
Outline: as §1

[8] = compound: C1CCN(C1)C(=O)NC2=CC=CC(=C2)NC3=NC=C(C(=N3)NCCC4=CN=CN4)Br
Outline: as §1

[9] = compound: C1CN(CCC1(CC2=CC=C(C=C2)Cl)N)C3=NC=NC4=C3C=CN4
Outline: as §1

[10] = compound: C1COCCN1CCN2C3=CC=CC=C3N=C2NC(=O)C4=CC(=CC=C4)[N+](=O)[O-] [IRAK-1-4 Inhibitor I]
Outline: as §1

[11] = compound: C=CC(=O)N1CCC[C@@H](n2nc(-c3ccc(Oc4ccccc4)cc3)c3c(N)ncnc32)C1 [ibrutinib]
Outline: as §1

[12] = compound: CC(=O)c1cnc2ccc(-c3cc(Cl)c(O)c(Cl)c3)nc2c1N[C@H]1CC[C@H](CN(C)C)CC1
Outline: as §1

[13] = compound: CC(C)(C)Cn1c(N)nc2ccc(-c3[nH]c(C(C)(C)C)nc3-c3ccc(F)cc3)nc21 [ralimetinib]
Outline: as §1

[14] = compound: CC(C)(O)CC(=O)NCCn1ccc2ncnc(Nc3ccc(Oc4cccc(C(F)(F)F)c4)c(Cl)c3)c21
Outline: as §1

[15] = compound: CC(C)C1=C2N=C(C=C(N2N=C1)NCC3=CC=CC=C3)NCCCCCCN
Outline: as §1

[16] = compound: CC1=C(C(CC(=O)N1)C2=CC=C(C=C2)C(F)(F)F)C(=O)NC3=C(C=C4C(=C3)C=NN4)F
Outline: as §1

[17] = compound: CC1=C(C2=C(C=C1)C(=O)C3=CC=CC=C3N2CCCN)C
Outline: as §1

[18] = compound: CC1=C(C=C(C=C1)NC(=O)C2=CC(=CC=C2)C(C)(C)C#N)NC3=CC4=C(C=C3)N=CN(C4=O)C
Outline: as §1

[19] = compound: CC1=C(C=C(C=C1)NC(=O)C2=CC(=CC=C2)N(C)C)NC(=O)C3=CC=C(C=C3)O
Outline: as §1

[20] = compound: CC1=CC=C(C=C1)SC2=C3C=C(SC3=CN=C2)C(=O)N
Outline: as §1

Measured: log2 fold change

GEMIN5 (UniProt Q8TEQ6)
Chain of UniProt Q8TEQ6 (Q8TEQ6 whole entry, looked up): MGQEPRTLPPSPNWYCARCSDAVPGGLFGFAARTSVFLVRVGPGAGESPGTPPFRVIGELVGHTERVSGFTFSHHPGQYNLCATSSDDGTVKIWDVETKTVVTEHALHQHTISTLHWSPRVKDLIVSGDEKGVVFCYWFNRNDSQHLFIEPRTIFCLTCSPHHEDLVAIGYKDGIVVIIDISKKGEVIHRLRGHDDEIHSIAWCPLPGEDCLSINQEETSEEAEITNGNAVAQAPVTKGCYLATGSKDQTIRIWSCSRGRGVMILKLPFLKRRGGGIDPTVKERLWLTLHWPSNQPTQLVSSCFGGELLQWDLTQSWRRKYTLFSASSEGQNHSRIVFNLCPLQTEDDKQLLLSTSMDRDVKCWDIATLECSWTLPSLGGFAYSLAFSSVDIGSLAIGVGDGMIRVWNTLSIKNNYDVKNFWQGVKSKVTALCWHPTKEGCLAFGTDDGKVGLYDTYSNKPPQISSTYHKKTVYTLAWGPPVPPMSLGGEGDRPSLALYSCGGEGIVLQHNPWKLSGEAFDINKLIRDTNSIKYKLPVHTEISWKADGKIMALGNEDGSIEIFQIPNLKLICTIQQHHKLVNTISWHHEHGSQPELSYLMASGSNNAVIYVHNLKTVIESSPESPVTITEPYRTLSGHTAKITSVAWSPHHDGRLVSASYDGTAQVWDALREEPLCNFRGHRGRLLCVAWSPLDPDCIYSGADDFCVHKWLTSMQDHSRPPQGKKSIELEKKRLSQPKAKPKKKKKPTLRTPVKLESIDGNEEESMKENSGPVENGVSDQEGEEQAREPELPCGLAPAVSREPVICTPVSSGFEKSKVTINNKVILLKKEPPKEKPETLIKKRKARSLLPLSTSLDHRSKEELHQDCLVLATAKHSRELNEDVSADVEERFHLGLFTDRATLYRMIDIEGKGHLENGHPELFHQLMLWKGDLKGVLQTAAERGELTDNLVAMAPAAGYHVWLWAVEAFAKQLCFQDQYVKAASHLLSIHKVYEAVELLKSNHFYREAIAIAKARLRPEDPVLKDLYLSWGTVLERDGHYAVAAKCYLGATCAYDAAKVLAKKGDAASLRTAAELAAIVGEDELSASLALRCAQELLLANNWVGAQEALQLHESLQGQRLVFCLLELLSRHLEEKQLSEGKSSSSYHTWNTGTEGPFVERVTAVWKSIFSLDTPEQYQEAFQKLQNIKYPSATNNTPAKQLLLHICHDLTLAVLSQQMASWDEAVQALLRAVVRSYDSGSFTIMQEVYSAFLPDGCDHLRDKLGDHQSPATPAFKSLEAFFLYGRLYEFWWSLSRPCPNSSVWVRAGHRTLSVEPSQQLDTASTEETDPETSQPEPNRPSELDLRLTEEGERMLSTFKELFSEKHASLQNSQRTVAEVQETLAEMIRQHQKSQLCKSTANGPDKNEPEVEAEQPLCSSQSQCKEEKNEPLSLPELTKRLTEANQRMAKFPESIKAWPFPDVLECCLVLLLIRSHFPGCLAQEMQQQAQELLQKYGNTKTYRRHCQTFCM
inactive: [1] -0.001 | [2] 0.004 | [3] -0.012 | [4] 0.015 | [5] 0.032 | [6] -0.006 | [7] -0.034 | [8] 0 | [9] -0.006 | [10] -0.025 | [11] 0.012 | [12] -0.01 | [13] 0.03 | [14] -0.001 | [15] 0.016 | [16] -0.02 | [17] -0.026 | [18] 0.005 | [19] 0.014 | [20] 0.007

FADS3 (UniProt Q9Y5Q0)
inactive: [1] 0.075 | [2] -0.355 | [3] -0.052 | [4] 0.118 | [5] 0.016 | [6] -0.072 | [7] -0.124 | [8] 0.109 | [9] -0.291 | [10] -0.097 | [11] 0.11 | [12] -0.02 | [13] -0.123 | [14] 0.075 | [15] -0.051 | [16] 0.074 | [17] -0.49 | [18] 0.015 | [19] 0.017 | [20] -0.017

FASTKD2 (UniProt Q9NYY8)
inactive: [1] 0.028 | [2] 0.041 | [3] -0.005 | [4] 0.03 | [5] 0.019 | [6] -0.007 | [7] -0.018 | [8] 0.013 | [9] 0.002 | [10] 0.016 | [11] -0.008 | [12] -0.006 | [13] -0.004 | [14] -0.039 | [15] -0.013 | [16] 0.003 | [17] -0.007 | [18] 0.034 | [19] -0.001 | [20] 0.024

GCDH (UniProt Q92947)
inactive: [1] -0.038 | [2] 0.1 | [3] -0.023 | [4] 0.051 | [5] 0.089 | [6] -0.027 | [7] 0.009 | [8] 0 | [9] 0 | [10] 0.011 | [11] -0.046 | [12] 0.028 | [13] -0.04 | [14] 0.014 | [15] -0.051 | [16] 0.069 | [17] -0.019 | [18] 0.086 | [19] -0.017 | [20] -0.03

ESRRA (UniProt P11474)
active: [11] -0.408
inactive: [1] 0.065 | [2] 0.171 | [3] -0.037 | [4] 0.06 | [5] -0.131 | [6] -0.033 | [7] -0.112 | [8] -0.018 | [9] 0.2 | [10] 0.029 | [12] 0.045 | [13] 0.043 | [14] -0.023 | [15] 0 | [16] -0.007 | [17] -0.075 | [18] 0.067 | [19] -0.009 | [20] 0.089

EIF2B5 (UniProt Q13144)
Chain of UniProt Q13144 (Q13144 whole entry, looked up): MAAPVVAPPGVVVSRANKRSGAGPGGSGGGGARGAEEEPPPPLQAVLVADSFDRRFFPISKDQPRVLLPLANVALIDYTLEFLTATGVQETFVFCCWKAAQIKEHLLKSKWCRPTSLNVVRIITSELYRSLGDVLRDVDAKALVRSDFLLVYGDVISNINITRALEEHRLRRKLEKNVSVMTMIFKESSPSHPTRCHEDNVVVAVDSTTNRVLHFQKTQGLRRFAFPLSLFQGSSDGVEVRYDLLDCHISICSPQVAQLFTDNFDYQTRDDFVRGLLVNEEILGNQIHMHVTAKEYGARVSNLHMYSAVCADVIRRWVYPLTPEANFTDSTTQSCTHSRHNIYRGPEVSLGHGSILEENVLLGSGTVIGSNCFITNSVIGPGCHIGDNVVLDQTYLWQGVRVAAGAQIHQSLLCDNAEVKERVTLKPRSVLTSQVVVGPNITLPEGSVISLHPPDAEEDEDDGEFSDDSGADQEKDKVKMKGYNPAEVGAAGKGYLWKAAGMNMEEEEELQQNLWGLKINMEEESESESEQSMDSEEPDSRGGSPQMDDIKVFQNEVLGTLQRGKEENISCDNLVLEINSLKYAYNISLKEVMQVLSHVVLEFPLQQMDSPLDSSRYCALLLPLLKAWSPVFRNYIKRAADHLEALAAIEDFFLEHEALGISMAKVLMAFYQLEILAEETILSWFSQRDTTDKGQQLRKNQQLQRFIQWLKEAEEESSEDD
inactive: [1] 0.015 | [2] -0.052 | [3] -0.017 | [4] 0.011 | [5] 0.03 | [6] -0.011 | [7] -0.054 | [8] 0.006 | [9] 0.007 | [10] 0.027 | [11] 0 | [12] 0.008 | [13] 0.027 | [14] -0.018 | [15] 0.008 | [16] -0.019 | [17] 0.012 | [18] -0.031 | [19] 0.008 | [20] 0.02

FBLL1 (UniProt A6NHQ2)
inactive: [1] -0.003 | [2] -0.015 | [3] -0.008 | [4] 0.059 | [5] 0.075 | [6] -0.031 | [7] -0.031 | [8] 0.021 | [9] 0.022 | [10] -0.004 | [11] -0.042 | [12] -0.031 | [13] 0.029 | [14] -0.056 | [15] -0.014 | [16] 0.001 | [17] -0.121 | [18] 0.006 | [19] 0.049 | [20] -0.018

FDX2 (UniProt Q6P4F2)
Chain of UniProt Q6P4F2 (Q6P4F2 whole entry, looked up): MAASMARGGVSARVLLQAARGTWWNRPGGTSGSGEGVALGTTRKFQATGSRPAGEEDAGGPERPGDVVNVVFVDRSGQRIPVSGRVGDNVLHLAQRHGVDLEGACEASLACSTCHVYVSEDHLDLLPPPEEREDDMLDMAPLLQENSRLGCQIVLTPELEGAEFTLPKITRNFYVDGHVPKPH
inactive: [1] -0.051 | [2] 0.063 | [3] 0.044 | [4] 0.065 | [5] -0.009 | [6] -0.041 | [7] -0.054 | [8] -0.402 | [9] -0.17 | [10] 0.05 | [11] 0.056 | [12] -0.025 | [13] -0.047 | [14] -0.194 | [15] -0.039 | [16] 0.01 | [17] -0.018 | [18] 0.015 | [19] 0.05 | [20] 0.006

EXOC5 (UniProt O00471)
Chain of UniProt O00471 (O00471 whole entry, looked up): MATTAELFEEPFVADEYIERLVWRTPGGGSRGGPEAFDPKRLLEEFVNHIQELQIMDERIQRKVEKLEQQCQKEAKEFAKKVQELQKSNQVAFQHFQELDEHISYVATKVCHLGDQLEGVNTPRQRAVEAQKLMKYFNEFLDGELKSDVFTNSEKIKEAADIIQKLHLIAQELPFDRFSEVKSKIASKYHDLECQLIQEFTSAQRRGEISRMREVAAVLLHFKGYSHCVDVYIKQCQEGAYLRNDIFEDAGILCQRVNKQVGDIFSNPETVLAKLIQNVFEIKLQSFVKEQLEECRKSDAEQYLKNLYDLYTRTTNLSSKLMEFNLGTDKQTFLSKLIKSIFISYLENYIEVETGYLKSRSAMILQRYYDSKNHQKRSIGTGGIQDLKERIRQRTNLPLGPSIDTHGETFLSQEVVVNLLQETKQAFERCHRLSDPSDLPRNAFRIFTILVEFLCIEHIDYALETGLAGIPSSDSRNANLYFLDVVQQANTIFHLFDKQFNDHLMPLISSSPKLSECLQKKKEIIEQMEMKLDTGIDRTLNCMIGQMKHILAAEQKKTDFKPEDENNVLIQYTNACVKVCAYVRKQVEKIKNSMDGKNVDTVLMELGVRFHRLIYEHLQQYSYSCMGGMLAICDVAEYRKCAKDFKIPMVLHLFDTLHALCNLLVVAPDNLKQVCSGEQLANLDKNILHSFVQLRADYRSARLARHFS
inactive: [1] 0.022 | [2] -0.021 | [3] -0.041 | [4] 0.033 | [5] -0.006 | [6] -0.013 | [7] -0.016 | [8] 0.005 | [9] 0.006 | [10] -0.011 | [11] -0.015 | [12] 0.012 | [13] 0.04 | [14] -0.003 | [15] -0.016 | [16] 0.008 | [17] 0.003 | [18] -0.024 | [19] 0.041 | [20] -0.013

FBXO22 (UniProt Q8NEZ5)
inactive: [1] 0.042 | [2] -0.022 | [3] 0.048 | [4] 0.016 | [5] 0.02 | [6] -0.002 | [7] -0.01 | [8] 0.029 | [9] 0.049 | [10] 0.007 | [11] -0.03 | [12] 0.017 | [13] 0.003 | [14] -0.06 | [15] -0.078 | [16] -0.026 | [17] -0.006 | [18] 0.016 | [19] 0 | [20] -0.014

FAM118B (UniProt Q9BPY3)
Chain of UniProt Q9BPY3 (Q9BPY3 whole entry, looked up): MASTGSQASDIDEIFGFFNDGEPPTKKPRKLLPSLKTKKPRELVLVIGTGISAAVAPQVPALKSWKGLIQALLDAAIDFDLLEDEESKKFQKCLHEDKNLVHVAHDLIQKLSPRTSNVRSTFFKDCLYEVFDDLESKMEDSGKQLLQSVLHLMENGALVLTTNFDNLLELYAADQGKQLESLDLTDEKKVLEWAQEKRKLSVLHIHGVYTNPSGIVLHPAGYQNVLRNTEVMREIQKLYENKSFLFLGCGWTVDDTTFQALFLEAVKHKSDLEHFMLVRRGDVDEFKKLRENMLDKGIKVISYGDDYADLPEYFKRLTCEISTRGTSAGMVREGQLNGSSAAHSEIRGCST
inactive: [1] -0.004 | [2] 0.051 | [3] 0.004 | [4] 0.061 | [5] 0.03 | [6] -0.01 | [7] -0.012 | [8] 0.013 | [9] -0.004 | [10] -0.03 | [11] 0.066 | [12] -0.016 | [13] 0.015 | [14] -0.019 | [15] 0.023 | [16] -0.01 | [17] 0.012 | [18] -0.012 | [19] 0.03 | [20] 0.008

FIBP (UniProt O43427)
inactive: [1] -0.071 | [2] -0.027 | [3] 0.022 | [4] 0.067 | [5] 0.018 | [6] 0.041 | [7] 0.079 | [8] -0.064 | [9] 0.029 | [10] 0.006 | [11] 0.015 | [12] 0.02 | [13] 0.032 | [14] -0.026 | [15] 0.028 | [16] 0.057 | [17] 0.036 | [18] 0.01 | [19] 0.024 | [20] 0.011

FXR2 (UniProt P51116)
Chain of UniProt P51116 (P51116 whole entry, looked up): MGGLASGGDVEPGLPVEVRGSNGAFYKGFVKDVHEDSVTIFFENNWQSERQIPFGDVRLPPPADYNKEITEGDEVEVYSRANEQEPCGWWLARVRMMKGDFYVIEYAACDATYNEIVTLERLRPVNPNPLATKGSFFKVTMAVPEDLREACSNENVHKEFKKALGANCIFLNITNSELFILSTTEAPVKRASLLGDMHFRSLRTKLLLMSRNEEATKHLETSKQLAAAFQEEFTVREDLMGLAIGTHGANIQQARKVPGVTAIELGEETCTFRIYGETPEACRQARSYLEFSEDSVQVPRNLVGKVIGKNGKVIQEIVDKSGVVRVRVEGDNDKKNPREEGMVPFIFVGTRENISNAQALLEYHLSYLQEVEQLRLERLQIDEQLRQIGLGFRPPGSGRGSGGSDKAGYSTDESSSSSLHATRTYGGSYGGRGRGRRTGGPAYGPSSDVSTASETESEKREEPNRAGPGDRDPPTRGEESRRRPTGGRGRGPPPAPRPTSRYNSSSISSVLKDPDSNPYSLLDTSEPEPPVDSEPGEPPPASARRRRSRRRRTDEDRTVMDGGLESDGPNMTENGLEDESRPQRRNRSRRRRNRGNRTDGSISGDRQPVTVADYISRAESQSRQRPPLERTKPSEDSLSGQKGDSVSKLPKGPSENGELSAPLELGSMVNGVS
inactive: [1] 0.018 | [2] 0.026 | [3] -0.01 | [4] -0.042 | [5] 0.022 | [6] -0.029 | [7] -0.092 | [8] -0.085 | [9] 0.003 | [10] -0.075 | [11] 0.027 | [12] -0.008 | [13] 0.028 | [14] 0.004 | [15] 0.026 | [16] 0.024 | [17] 0.004 | [18] -0.005 | [19] -0.018 | [20] 0.011

FAM120B (UniProt Q96EK7)
Chain of UniProt Q96EK7 (Q96EK7 whole entry, looked up): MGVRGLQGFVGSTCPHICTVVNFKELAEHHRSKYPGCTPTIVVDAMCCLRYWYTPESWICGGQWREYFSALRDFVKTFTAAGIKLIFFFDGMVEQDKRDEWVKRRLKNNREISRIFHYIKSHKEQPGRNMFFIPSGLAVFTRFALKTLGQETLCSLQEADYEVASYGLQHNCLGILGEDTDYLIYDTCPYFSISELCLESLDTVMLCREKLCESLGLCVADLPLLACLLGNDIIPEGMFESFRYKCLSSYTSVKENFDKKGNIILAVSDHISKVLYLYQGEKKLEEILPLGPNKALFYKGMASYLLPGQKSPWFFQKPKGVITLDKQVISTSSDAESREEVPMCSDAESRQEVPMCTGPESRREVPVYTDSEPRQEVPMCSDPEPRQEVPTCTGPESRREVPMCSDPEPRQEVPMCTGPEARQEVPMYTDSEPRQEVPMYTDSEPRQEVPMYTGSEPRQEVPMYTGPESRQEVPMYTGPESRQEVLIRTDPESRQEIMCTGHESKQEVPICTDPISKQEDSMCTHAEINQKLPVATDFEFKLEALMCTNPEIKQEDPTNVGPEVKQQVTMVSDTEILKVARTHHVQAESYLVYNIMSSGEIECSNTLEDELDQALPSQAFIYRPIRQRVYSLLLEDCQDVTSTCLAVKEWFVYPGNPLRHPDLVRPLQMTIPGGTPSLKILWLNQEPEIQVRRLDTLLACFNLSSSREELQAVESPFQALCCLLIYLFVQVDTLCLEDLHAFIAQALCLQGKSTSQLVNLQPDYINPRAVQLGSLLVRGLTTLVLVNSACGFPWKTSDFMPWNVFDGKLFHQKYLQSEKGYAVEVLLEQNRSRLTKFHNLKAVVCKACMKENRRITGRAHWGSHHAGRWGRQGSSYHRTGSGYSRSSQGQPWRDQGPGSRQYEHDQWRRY
inactive: [1] 0.056 | [2] -0.032 | [3] 0.036 | [4] 0.035 | [5] 0.02 | [6] -0.004 | [7] 0.044 | [8] -0.013 | [9] 0.007 | [10] 0.009 | [11] 0.023 | [12] -0.003 | [13] 0.035 | [14] -0.013 | [15] 0.031 | [16] -0.028 | [17] 0.002 | [18] 0.008 | [19] 0.041 | [20] 0.012

EMC7 (UniProt Q9NPA0)
inactive: [1] 0.023 | [2] -0.011 | [3] -0.009 | [4] -0.02 | [5] -0.044 | [6] -0.011 | [7] -0.052 | [8] -0.002 | [9] 0.011 | [10] 0.02 | [11] -0.033 | [12] -0.001 | [13] 0.008 | [14] -0.003 | [15] 0.013 | [16] -0.012 | [17] 0.024 | [18] 0.015 | [19] -0.006 | [20] -0.032

FADS1, A0A0A0MR51
inactive: [1] -0.006 | [2] -0.033 | [3] -0.008 | [4] 0.085 | [5] -0.026 | [6] -0.012 | [7] 0.05 | [8] -0.002 | [9] -0.064 | [10] -0.026 | [11] 0.011 | [12] 0.178 | [13] 0.094 | [14] 0.094 | [15] -0.003 | [16] -0.032 | [17] 0.002 | [18] 0.113 | [19] -0.08 | [20] -0.115
